The full data set covers some 8,800 targets. This sample favours those with a hit. About 0.5% of all pairs of compound and target were hits.
Columns and labels:
Test in all cases: log2 fold change, soluble protein after heating vs DMSO (PISA); higher = thermal stabilisation; K562 lysate, 10 uM; active = over 0.2 and 3.5 SD of the protein, either way, in both replicates (recomputed)
[1] = compound: C1=CC=C(C=C1)[C@H](COC2=CC3=C(C=C2)NC(=O)N3)NC(=O)C4=CC=CN(C4=O)CC5=CC(=C(C=C5)F)F
Summary of the method: (§1)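 Values give the log-two fold change in thermal stability against solvent controls, from duplicates. Crude K562 extract at 1 mg/mL protein, made by dounce homogenisation in PBS pH 7.4 with 1 mM MgCl2, was treated with 10 μM compound for 30 min. After 3 min heating across 48°C-58°C, aliquots were pooled, adjusted to 0.5% NP-40 at 4°C and centrifuged at 21,000xg for 90 min. The supernatant was measured by TMTpro 16plex LC-MS/MS with channel sums equalised.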

[2] = compound: CC1=C(SC2=C1C(=N[C@H](C3=NN=C(N32)C)CC(=O)N)C4=CC=C(C=C4)Cl)C
Summary of the method: as §1

[3] = compound: CC1=C2C(=CC=C1)N=C(N(C2=O)C3=CC=CC=C3C)CN4C=NC5=C(N=CN=C54)N
Summary of the method: as §1

[4] = compound: Cc1sc2c(c1C)C(c1ccc(Cl)cc1)=N[C@@H](CC(=O)OC(C)(C)C)c1nnc(C)n1-2
Summary of the method: as §1

[5] = compound: c1ccc([C@@H]2C[C@H]2NC2CCNCC2)cc1
Summary of the method: as §1

Measured: log2 fold change

NCAPG2 (UniProt Q86XI2)
inactive: [1] -0.074 | [2] -0.04 | [3] 0.019 | [4] 0.025 | [5] 0.001

NDUFA4 (UniProt O00483)
inactive: [1] -0.019 | [2] -0.048 | [3] -0.063 | [4] 0.035 | [5] 0.287

NARF (UniProt Q9UHQ1)
inactive: [1] -0.023 | [2] -0.005 | [3] 0.017 | [4] -0.019 | [5] 0

NEK7 (UniProt Q8TDX7)
inactive: [1] 0.03 | [2] -0.032 | [3] -0.004 | [4] -0.076 | [5] 0.026

NCK1 (UniProt P16333)
inactive: [1] 0.018 | [2] 0 | [3] 0.022 | [4] 0.003 | [5] 0.049

NEDD8 (UniProt Q15843)
inactive: [1] 0.051 | [2] -0.014 | [3] -0.047 | [4] 0.002 | [5] 0.085

MTOR (UniProt P42345)
inactive: [1] -0.022 | [2] 0.004 | [3] 0.013 | [4] 0.014 | [5] 0.029

NGLY1 (UniProt Q96IV0)
UniProt Q96IV0, sequence (Q96IV0 whole entry, looked up): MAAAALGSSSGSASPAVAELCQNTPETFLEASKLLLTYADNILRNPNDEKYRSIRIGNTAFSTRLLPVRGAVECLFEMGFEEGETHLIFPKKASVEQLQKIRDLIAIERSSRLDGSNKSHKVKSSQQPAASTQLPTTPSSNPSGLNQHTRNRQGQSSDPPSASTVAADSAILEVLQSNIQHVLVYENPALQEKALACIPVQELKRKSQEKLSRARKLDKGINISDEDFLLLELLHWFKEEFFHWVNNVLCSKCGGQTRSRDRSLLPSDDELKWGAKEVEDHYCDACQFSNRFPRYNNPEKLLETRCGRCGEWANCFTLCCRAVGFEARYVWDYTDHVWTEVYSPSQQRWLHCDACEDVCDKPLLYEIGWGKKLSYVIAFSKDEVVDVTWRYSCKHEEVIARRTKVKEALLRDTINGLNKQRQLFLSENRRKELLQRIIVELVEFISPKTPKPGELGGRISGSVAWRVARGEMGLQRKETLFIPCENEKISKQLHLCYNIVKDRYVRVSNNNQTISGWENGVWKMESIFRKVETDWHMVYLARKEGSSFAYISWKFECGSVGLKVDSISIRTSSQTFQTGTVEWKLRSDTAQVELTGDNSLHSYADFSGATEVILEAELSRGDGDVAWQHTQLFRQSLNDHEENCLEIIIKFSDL
inactive: [1] -0.011 | [2] 0.002 | [3] 0.016 | [4] -0.018 | [5] -0.07

NMRAL1 (UniProt Q9HBL8)
UniProt Q9HBL8, sequence (Q9HBL8 whole entry, looked up): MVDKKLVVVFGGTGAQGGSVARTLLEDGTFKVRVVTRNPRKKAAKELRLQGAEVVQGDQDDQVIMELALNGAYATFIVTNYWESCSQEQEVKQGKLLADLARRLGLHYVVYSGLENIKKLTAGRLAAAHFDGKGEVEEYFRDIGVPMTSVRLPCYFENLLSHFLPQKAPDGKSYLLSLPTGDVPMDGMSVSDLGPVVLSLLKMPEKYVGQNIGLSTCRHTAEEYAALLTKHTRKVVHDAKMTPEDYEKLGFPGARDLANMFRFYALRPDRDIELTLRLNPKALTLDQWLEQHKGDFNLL
inactive: [1] -0.09 | [2] 0.049 | [3] 0.009 | [4] -0.071 | [5] -0.027

NPM3 (UniProt O75607)
inactive: [1] 0.172 | [2] -0.045 | [3] -0.009 | [4] -0.03 | [5] -0.157

NTPCR (UniProt Q9BSD7)
inactive: [1] -0.015 | [2] 0.067 | [3] -0.015 | [4] 0.034 | [5] 0.029

NCOR2 (UniProt C9J0Q5)
inactive: [1] 0.045 | [2] 0.033 | [3] -0.031 | [4] 0.048 | [5] -0.006

NUP93 (UniProt Q8N1F7)
inactive: [1] -0.054 | [2] -0.017 | [3] -0.006 | [4] 0.007 | [5] 0.031

NUSAP1 (UniProt Q9BXS6)
UniProt Q9BXS6, sequence (Q9BXS6 whole entry, looked up): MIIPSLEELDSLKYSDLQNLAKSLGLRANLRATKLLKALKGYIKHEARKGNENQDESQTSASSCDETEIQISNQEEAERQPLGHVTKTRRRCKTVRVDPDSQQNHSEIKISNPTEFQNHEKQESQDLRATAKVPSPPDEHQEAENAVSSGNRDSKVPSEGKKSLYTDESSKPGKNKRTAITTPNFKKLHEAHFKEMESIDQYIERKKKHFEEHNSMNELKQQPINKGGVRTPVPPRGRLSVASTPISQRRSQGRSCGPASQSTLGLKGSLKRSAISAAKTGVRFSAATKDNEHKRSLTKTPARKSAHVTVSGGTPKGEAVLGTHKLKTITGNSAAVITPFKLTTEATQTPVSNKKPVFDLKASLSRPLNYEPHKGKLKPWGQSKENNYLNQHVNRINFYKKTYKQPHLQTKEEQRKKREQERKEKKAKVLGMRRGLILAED
inactive: [1] 0.039 | [2] 0.018 | [3] -0.001 | [4] 0.026 | [5] -0.223

MRPS18A isoform 2 (UniProt Q9NVS2)
inactive: [1] 0.005 | [2] -0.101 | [3] 0.054 | [4] 0.066 | [5] 0.2

N4BP2 (UniProt Q86UW6)
UniProt Q86UW6, sequence (Q86UW6 whole entry, looked up): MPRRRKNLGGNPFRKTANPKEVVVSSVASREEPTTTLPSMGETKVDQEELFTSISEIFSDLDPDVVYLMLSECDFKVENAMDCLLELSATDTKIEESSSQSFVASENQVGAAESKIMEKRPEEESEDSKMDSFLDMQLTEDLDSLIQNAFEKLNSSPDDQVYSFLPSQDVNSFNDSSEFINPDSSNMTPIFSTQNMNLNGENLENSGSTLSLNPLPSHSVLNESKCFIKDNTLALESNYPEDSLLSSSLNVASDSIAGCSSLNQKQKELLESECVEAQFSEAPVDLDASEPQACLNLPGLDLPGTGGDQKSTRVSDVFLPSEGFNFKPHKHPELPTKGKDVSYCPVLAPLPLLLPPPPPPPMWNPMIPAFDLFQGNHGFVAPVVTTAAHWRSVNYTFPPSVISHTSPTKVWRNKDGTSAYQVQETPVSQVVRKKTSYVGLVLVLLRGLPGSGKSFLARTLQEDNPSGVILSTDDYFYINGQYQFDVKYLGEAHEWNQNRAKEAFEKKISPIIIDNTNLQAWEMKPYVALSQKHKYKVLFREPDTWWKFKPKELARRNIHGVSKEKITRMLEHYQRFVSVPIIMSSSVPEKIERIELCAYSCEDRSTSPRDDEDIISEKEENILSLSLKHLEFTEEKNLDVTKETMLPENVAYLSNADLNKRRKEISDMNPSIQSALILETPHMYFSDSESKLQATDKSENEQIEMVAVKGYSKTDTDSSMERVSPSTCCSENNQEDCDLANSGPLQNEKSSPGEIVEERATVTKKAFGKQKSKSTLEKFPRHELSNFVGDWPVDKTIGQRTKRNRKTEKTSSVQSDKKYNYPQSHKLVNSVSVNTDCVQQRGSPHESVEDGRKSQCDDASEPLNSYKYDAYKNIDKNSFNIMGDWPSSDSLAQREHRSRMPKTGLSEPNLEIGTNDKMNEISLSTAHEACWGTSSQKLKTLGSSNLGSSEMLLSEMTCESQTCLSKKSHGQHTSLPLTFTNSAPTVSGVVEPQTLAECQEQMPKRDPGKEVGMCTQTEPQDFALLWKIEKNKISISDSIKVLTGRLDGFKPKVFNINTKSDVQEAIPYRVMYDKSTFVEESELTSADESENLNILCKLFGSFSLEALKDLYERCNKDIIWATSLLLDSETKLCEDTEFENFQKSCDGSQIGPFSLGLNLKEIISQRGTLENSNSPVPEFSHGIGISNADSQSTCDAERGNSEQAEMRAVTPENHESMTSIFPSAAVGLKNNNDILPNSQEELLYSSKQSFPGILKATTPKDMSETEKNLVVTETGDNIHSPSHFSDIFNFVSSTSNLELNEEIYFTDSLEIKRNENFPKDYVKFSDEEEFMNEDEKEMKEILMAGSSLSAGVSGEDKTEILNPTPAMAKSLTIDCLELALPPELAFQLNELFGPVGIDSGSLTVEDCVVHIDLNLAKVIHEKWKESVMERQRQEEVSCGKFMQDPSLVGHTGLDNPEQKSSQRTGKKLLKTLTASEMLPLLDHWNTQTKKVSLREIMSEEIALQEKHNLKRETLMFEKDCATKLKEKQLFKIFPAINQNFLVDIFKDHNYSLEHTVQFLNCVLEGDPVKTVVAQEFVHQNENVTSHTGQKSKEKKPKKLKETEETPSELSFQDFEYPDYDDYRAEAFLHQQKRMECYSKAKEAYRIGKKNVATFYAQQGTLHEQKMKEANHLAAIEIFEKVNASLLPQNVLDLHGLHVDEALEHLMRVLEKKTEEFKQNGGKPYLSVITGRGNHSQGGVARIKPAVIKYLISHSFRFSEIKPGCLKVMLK
inactive: [1] 0.024 | [2] 0.04 | [3] 0.064 | [4] -0.022 | [5] -0.068

MVB12A (UniProt Q96EY5)
inactive: [1] 0.006 | [2] 0.032 | [3] 0.017 | [4] 0.032 | [5] 0.059

NLRP2 (UniProt Q9NX02)
inactive: [1] -0.01 | [2] -0.027 | [3] -0.015 | [4] 0.03 | [5] 0.093

MYD88 isoform 6 (UniProt Q99836)
inactive: [1] 0.019 | [2] -0.021 | [3] 0.026 | [4] -0.008 | [5] 0.013

PAK1 (UniProt Q13153)
UniProt Q13153, sequence (Q13153 whole entry, looked up): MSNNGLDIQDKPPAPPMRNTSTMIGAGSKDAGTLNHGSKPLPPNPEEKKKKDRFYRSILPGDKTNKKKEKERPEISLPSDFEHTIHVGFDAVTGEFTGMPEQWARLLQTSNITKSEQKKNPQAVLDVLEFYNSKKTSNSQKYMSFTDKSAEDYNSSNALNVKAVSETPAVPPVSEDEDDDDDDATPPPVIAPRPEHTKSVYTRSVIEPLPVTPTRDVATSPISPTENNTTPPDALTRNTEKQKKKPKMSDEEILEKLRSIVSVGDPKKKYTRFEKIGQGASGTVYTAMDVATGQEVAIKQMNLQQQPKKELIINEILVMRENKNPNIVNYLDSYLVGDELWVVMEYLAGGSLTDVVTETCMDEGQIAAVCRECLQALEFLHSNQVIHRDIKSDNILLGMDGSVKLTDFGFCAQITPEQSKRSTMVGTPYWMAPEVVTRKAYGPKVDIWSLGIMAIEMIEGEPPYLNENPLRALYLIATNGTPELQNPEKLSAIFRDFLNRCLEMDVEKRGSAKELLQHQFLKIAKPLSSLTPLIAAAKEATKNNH
inactive: [1] 0.029 | [2] -0.009 | [3] -0.011 | [4] 0.015 | [5] -0.126

NBN (UniProt O60934)
UniProt O60934, sequence (O60934 whole entry, looked up): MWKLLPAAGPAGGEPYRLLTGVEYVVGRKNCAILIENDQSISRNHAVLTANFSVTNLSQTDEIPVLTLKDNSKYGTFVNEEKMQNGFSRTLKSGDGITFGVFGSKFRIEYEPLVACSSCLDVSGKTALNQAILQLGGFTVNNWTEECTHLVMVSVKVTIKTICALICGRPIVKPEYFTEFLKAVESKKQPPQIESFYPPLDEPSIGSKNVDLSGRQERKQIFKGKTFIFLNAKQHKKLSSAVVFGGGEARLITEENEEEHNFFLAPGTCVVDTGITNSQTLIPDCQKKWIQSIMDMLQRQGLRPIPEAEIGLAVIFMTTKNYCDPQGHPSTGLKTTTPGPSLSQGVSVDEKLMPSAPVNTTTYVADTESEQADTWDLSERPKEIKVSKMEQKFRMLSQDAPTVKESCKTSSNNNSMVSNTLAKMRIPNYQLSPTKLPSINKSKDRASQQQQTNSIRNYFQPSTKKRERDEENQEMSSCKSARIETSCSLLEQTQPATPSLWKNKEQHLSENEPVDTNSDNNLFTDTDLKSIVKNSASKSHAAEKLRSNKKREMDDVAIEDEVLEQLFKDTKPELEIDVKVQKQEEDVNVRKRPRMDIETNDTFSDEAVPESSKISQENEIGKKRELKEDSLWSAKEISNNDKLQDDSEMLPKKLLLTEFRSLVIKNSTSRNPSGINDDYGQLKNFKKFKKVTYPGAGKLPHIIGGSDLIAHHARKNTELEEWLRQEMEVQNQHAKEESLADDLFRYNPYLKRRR
inactive: [1] 0.074 | [2] 0.046 | [3] 0.003 | [4] -0.011 | [5] 0.059

ORC2 (UniProt Q13416)
UniProt Q13416, sequence (Q13416 whole entry, looked up): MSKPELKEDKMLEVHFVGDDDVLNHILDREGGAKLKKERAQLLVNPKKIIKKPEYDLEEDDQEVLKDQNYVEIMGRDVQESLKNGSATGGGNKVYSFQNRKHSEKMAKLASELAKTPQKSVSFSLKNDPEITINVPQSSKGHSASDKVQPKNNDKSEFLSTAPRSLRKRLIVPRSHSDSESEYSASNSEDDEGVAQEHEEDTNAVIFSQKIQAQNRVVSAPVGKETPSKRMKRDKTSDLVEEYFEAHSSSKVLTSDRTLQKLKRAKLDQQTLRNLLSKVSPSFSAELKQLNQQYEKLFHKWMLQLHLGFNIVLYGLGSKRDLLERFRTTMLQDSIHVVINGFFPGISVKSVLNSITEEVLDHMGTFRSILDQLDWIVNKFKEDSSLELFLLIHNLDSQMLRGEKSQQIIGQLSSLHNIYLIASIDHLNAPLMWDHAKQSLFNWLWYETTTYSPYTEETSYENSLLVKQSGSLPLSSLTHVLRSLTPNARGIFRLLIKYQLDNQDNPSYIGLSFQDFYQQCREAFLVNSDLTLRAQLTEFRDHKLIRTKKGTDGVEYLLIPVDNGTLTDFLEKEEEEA
inactive: [1] -0.052 | [2] -0.011 | [3] -0.012 | [4] 0.025 | [5] 0.044

NUCB2 (UniProt P80303)
inactive: [1] 0.041 | [2] -0.005 | [3] -0.011 | [4] -0.021 | [5] 0.079

NFATC1 (UniProt O95644)
inactive: [1] -0.006 | [2] 0.047 | [3] -0.017 | [4] 0.003 | [5] -0.127
